MCF10A rerep – A quantitative high throughput screen for small molecules that induce DNA re-replication in MCF 10a normal breast cells; Potency, µM (doses to about 46.1 µM), for the others: at the highest dose activity, positive = re-replication, usual class: activators; AID 624296, 2012; MCF 10A DNA re-replication, Hoechst nuclear intensity, 48 h; 350,000 compounds, 2.9% hits; note: potency is the fitted concentration of half-maximal effect; % of control where 0% means no effect; nearly all actives have a fitted effect of over 50% in size
SW480 rereplic – A quantitative high throughput screen for small molecules that induce DNA re-replication in SW480 colon adenocarcinoma cells; 340,000 compounds, 1.8% hits; SW480 DNA re-replication, Hoechst DNA content imaging, 48 h; Potency, µM (series often up to 46.1 µM), inactives show top-dose re-replication activation, most hits filed as activators; note: potency is the fitted concentration of half-maximal effect; % of control where 0% means no effect; nearly all actives have a fitted effect of over 55% in size
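First, 250 cells per well were seeded. Next, compound or vehicle (23 nL) was pinned in, plates sat 48 hr at 37 C. Finally Hoechst was added for 40 min before fluorescence scanning.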
IL-1B inflam inh – qHTS for Inhibitors of Inflammasome Signaling: IL-1-beta AlphaLISA Primary Screen | THP-1 LPS/ATP IL-1B secretion, AlphaLISA, 16 h; hits give low values | activity change, % at 57.5 µM | 360,000 compounds, 4.7% hits; in the data active = activity change below about -50%; inconclusive = mostly about -30% to -49%; note: % is set by controls: 0 for no effect and ±100 for the full control effect
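Secreted IL-1B measured by AlphaLISA bead assay after 16 h compound exposure of THP-1 cells; compounds (final up to 57.5 uM) added 1 h before LPS (250 ng/mL) and ATP (1.25 mM) stimulation; lower signal means less secretion.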
Vif-A3F inh – qHTS for Inhibitors of Vif-A3F Interactions: qHTS; Potency, µM (series often up to 46.1 µM), inactives show top-dose activity, negative = active; HeLa A3F-eYFP + Vif (tagged APOBEC3F with the HIV-1 protein that degrades it), YFP fluorescence increase; 390,000 compounds, 0.2% hits; note: potency is the fitted concentration of half-maximal effect; % of control where 0% means no effect; nearly all actives have a fitted effect of over 65% in size
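HeLa cells stably expressing Vif plus C-terminally eYFP-tagged A3F were seeded, incubated overnight at 37 deg C, dosed with compound, incubated overnight again at 37 deg C. Yellow fluorescence (Ex 488/Em 500-530) reported blocked Vif-mediated A3F-eYFP degradation.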
Vif-APOBEC3G blk – qHTS for Inhibitors of Vif-A3G Interactions: qHTS | DNA dC->dU-editing enzyme APOBEC-3G (Homo sapiens), Q9HC16 | HeLa A3G-eYFP + Vif (tagged APOBEC3G with the HIV-1 protein that degrades it), YFP fluorescence, overnight | Potency, µM (series often up to 46.1 µM), for the others: at the highest dose activity, negative = active, usual class: inhibitors | 410,000 compounds, 0.076% hits; note: potency is the fitted concentration of half-maximal effect; % is set by controls: 0 for no effect and ±100 for the full control effect; nearly all actives have a fitted effect of over 60% in size
Target sequence (Q9HC16 whole entry, looked up): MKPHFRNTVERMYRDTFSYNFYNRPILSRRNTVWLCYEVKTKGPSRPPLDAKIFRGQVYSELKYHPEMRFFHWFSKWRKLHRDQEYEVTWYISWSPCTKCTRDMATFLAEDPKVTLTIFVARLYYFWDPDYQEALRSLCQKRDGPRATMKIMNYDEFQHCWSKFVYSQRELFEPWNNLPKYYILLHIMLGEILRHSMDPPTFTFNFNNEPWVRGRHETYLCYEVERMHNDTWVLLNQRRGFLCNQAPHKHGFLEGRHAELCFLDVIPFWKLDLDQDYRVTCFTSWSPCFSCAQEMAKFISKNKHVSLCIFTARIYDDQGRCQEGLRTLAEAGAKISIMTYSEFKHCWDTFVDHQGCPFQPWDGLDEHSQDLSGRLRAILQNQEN
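HeLa cells stably expressing Vif and C-terminally eYFP-tagged A3G, seeded overnight at 37 deg C, then exposed to compound by pintool overnight at 37 deg C. Rise in yellow fluorescence (Ex 488/Em 500-530, Acumen) marks blocked Vif-driven A3G degradation.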
Giardia killer – Small Molecules that selectively kill Giardia lamblia: qHTS; activity change, % at 7.66 µM, hits read low; Giardia lamblia trophozoite viability; 340,000 compounds, 0.15% hits; in the data active = activity change below about -80%; inconclusive = between about -30% and that limit;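 note: parasites exposed to compound for two days anaerobically before the ATP read; % is set by controls: 0 for no effect and ±100 for the full control effect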
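Media and compound were dispensed first, then trophozoites at 100 cells/well; plates sat 48 hrs at 37 deg C without oxygen before ATP luminescence reagent was added and read after 15-30 min at room temperature.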
Active calls of the source: *. Sampled rows, rich in hits. Any-hit rate of the full collection: about 6.9%. Unless noted, calls come from the whole dose curve; as a rule, active = well fitted curve in the direction sought with a large enough effect; inconclusive = small, poorly fitted or top-dose-only effect, or another doubt; inactive = no such curve, though single readings can be large; an effect the other way counts as inactive or inconclusive.

Results for CCOC(=O)Cn1c(=NC(=O)c2cc(-c3cccs3)nc3ccccc23)sc2cc(S(N)(=O)=O)ccc21 ?
MCF10A rerep: 8.2µM*; SW480 rereplic: inconclusive; IL-1B inflam inh: -11; Vif-A3F inh: inconclusive; Vif-APOBEC3G blk: -21%; Giardia killer: -8

Results for Cc1ccc(S(=O)(=O)Oc2ccccc2-c2ccccc2)cc1 ?
MCF10A rerep: 12µM*; SW480 rereplic: 12µM*; IL-1B inflam inh: 45; Vif-A3F inh: 6%; Vif-APOBEC3G blk: -15%; Giardia killer: -15

What do the screens show for `CC(C)c1cc(=O)n2c(nc3ccccc32)[nH]1`?
MCF10A rerep: 7%; SW480 rereplic: -2%; IL-1B inflam inh: -1; Vif-A3F inh: 6%; Vif-APOBEC3G blk: 0%; Giardia killer: 5

What do the screens show for `COc1ccc(Nc2ncnc3c2cnn3Cc2ccccc2)cc1`?
MCF10A rerep: 0%; SW480 rereplic: 2%; IL-1B inflam inh: -54*; Vif-A3F inh: -7%; Vif-APOBEC3G blk: -9%; Giardia killer: 11

How did O=C(Nc1sc2c(c1C(=O)NCCCO)CCCC2)c1ccccc1 do in these assays?
MCF10A rerep: -1%; SW480 rereplic: -5%; IL-1B inflam inh: -69*; Vif-A3F inh: -22%; Vif-APOBEC3G blk: 2%; Giardia killer: -5

Results for CCn1cc([N+](=O)[O-])c(C(=O)Nc2nc(-c3ccc(C)c(C)c3)c(C)s2)n1 ?
MCF10A rerep: 8.2µM*; SW480 rereplic: inconclusive; IL-1B inflam inh: 1; Vif-A3F inh: -5%; Vif-APOBEC3G blk: -4%; Giardia killer: -18

How did Cc1cccc(CCNC(=O)CN(c2ccc(C(C)C)cc2)S(=O)(=O)c2c(C)nn(C)c2C)c1 do in these assays?
Vif-A3F inh: 11%; Vif-APOBEC3G blk: 4%

Results for CC(C)(C)c1ccc(Cn2cnc(-c3ccc([N+](=O)[O-])cc3)c2)cc1 ?
MCF10A rerep: inconclusive; SW480 rereplic: -4%; IL-1B inflam inh: inconclusive; Vif-A3F inh: 7%; Vif-APOBEC3G blk: 1%; Giardia killer: 2

How did CCN(CC)CCCNc1nc2cc(OC)c(OC)cc2c2nc(-c3ccccc3)nn12 do in these assays?
MCF10A rerep: inconclusive; SW480 rereplic: inconclusive; IL-1B inflam inh: -88*; Vif-A3F inh: -4%; Vif-APOBEC3G blk: 4%; Giardia killer: -13

Results for COc1ccc(CN(Cc2ccccc2)C(C)=O)cc1COc1ccc(NC(C)=O)cc1 ?
Giardia killer: -13

Results for CN(C)c1ccc(/C=C/C(=O)c2ccccc2)cc1[N+](=O)[O-] ?
MCF10A rerep: 13%; SW480 rereplic: 1%; IL-1B inflam inh: -2; Vif-A3F inh: -22%; Vif-APOBEC3G blk: -5%; Giardia killer: -11

What do the screens show for `Cc1cc(C)cc(NC(=O)c2cc(S(=O)(=O)N3CCC(C)CC3)cn2C)c1`?
Vif-A3F inh: -12%; Vif-APOBEC3G blk: 2%

How did CCc1cc(=O)oc2cc(C)cc(OC(C)C(=O)NCC(O)c3ccccc3)c12 (stereo not given) do in these assays?
MCF10A rerep: -4%; SW480 rereplic: 24%; IL-1B inflam inh: 3; Vif-A3F inh: -6%; Vif-APOBEC3G blk: 2%; Giardia killer: -17

Results for CN(C(=O)CSc1nnc(-c2ccc(F)cc2)c2ccccc12)C1CCS(=O)(=O)C1 (stereo not given) ?
MCF10A rerep: -4%; SW480 rereplic: inconclusive; IL-1B inflam inh: -91*; Vif-A3F inh: -22%; Vif-APOBEC3G blk: -10%; Giardia killer: -2

What do the screens show for `CCOc1ccc2nc(Cl)c(C3CC(c4ccccc4)=NN3C(=O)CCC(=O)O)cc2c1` (stereo not given)?
Vif-A3F inh: 0%; Vif-APOBEC3G blk: 4%

How did Cc1c(Cl)cccc1NC(=O)Cn1cc(C(=O)C2CCCCC2)c2ccccc21 do in these assays?
Vif-A3F inh: -4%; Vif-APOBEC3G blk: -4%

How did Cc1cc(C)n(CC(O)Cn2c3ccc(Cl)cc3c3cc(Cl)ccc32)c(=O)n1 (stereo not given) do in these assays?
MCF10A rerep: 2%; SW480 rereplic: 4%; IL-1B inflam inh: inconclusive; Vif-A3F inh: -1%; Vif-APOBEC3G blk: -4%; Giardia killer: -3

What do the screens show for `CC(=O)Nc1ccc2nc(NC(=O)c3ccco3)sc2c1`?
MCF10A rerep: 2%; SW480 rereplic: 2%; IL-1B inflam inh: -3; Vif-A3F inh: -2%; Vif-APOBEC3G blk: -3%; Giardia killer: -15

What do the screens show for `COc1cccc(C(=O)Nc2ccc(C(=O)OCc3cc(=O)n4cc(C)sc4n3)cc2)c1`?
Vif-A3F inh: 8%; Vif-APOBEC3G blk: -1%

What do the screens show for `CCc1nn(Cc2cccc(F)c2)c(=O)c2cc3cc(C)ccc3n12`?
Vif-A3F inh: 6%; Vif-APOBEC3G blk: 7%

How did CCn1c(CN2CCCCC2)nc2cc(NC(=O)COc3ccccc3C(C)(C)C)ccc21 do in these assays?
Vif-A3F inh: 0%; Vif-APOBEC3G blk: 6%

What do the screens show for `CCN1C(=O)[C@H]2[C@@H](c3ccc(-c4ccc(C(C)=O)cc4)cc3)N[C@@](Cc3ccccc3)(C(=O)OC)[C@H]2C1=O`?
MCF10A rerep: 5%; SW480 rereplic: 28%; IL-1B inflam inh: -20; Vif-A3F inh: 0%; Vif-APOBEC3G blk: -7%; Giardia killer: 37

Results for CCCOc1cccc(-c2cc(C(=O)N/N=C/c3ccccn3)c3ccccc3n2)c1 ?
MCF10A rerep: 10%; SW480 rereplic: inconclusive; IL-1B inflam inh: -98*; Vif-A3F inh: 1%; Vif-APOBEC3G blk: -10%; Giardia killer: -20

Results for COc1ccc(C[C@@H]2OC3(C=CC(=O)C=C3)O[C@H]2Cc2ccc(OC)cc2)cc1 ?
MCF10A rerep: 0.73µM*; SW480 rereplic: 0.92µM*; IL-1B inflam inh: -77*; Vif-A3F inh: -11%; Vif-APOBEC3G blk: inconclusive; Giardia killer: -26

What do the screens show for `CC(=O)c1ccc(NC(=S)NC(C)c2ccc(Cl)cc2Cl)cc1` (stereo not given)?
MCF10A rerep: inconclusive; SW480 rereplic: -4%; IL-1B inflam inh: -73*; Vif-A3F inh: -14%; Vif-APOBEC3G blk: 0%; Giardia killer: -7

Results for CCOc1ccccc1CN(Cc1ccco1)S(=O)(=O)c1ccc(-n2cnnn2)c(OC)c1 ?
MCF10A rerep: inconclusive; SW480 rereplic: 8.2µM*; IL-1B inflam inh: -6; Vif-A3F inh: -3%; Vif-APOBEC3G blk: -21%; Giardia killer: 0

Results for CCOC(=O)C1=C(Cc2ccc(Cl)cc2)C(=O)c2ccccc2C1=O ?
MCF10A rerep: inconclusive; SW480 rereplic: inconclusive; IL-1B inflam inh: -89*; Vif-A3F inh: 28µM*; Vif-APOBEC3G blk: inconclusive; Giardia killer: 7

High-throughput results: PubChem BioAssay, National Center for Advancing Translational Sciences (NCATS)
